Experiment [1] has as its target T1, Ephrin type-A receptor 3 (Homo sapiens) (UniProt P29320).
T1 sequence (whole entry): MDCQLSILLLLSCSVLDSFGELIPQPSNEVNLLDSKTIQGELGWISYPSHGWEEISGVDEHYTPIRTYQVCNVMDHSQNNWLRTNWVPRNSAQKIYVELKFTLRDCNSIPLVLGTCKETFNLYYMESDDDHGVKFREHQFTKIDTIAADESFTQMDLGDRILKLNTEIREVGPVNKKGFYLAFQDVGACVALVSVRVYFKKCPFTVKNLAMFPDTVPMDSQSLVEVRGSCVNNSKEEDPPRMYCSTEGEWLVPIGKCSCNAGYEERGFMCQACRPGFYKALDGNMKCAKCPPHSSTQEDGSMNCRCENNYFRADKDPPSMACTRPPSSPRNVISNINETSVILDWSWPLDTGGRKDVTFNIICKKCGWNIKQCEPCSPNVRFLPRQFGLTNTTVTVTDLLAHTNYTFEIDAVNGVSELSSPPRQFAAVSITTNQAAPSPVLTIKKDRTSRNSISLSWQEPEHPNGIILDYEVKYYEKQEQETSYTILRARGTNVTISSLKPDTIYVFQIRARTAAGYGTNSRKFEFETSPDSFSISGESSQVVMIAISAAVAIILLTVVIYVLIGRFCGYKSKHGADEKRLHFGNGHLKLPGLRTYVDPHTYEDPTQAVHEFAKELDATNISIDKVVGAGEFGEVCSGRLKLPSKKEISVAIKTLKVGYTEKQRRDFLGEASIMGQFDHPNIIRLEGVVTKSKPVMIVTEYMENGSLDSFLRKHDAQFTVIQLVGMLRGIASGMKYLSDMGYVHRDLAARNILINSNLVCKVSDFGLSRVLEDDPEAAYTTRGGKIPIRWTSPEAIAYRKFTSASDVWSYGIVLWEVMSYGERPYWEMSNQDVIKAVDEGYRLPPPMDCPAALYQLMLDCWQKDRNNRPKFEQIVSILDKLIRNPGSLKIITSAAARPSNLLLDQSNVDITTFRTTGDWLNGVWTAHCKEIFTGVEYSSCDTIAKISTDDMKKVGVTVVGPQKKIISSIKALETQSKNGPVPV
Conditions: at 10 µM.

The target in experiment [2] is Ephrin type-A receptor 4 (Homo sapiens) (UniProt P54764). The settings on record: at 1 µM.
Experiment [3] shares this target. The settings on record: at 10 µM.
Experiment [4] concerns the target Ephrin type-A receptor 5 (Homo sapiens) (UniProt P54756). Conditions: at 1 µM.
Experiment [5] shares this target. The settings on record: at 10 µM.
Experiment [6] addresses Ephrin type-A receptor 7 (Homo sapiens) (UniProt Q15375). Conditions: at 1 µM.
For experiment [7] the target is unchanged. The settings on record: at 10 µM.
Experiment [8] has as its target T2, Ephrin type-A receptor 8 (Homo sapiens) (UniProt P29322).
T2 sequence (whole entry): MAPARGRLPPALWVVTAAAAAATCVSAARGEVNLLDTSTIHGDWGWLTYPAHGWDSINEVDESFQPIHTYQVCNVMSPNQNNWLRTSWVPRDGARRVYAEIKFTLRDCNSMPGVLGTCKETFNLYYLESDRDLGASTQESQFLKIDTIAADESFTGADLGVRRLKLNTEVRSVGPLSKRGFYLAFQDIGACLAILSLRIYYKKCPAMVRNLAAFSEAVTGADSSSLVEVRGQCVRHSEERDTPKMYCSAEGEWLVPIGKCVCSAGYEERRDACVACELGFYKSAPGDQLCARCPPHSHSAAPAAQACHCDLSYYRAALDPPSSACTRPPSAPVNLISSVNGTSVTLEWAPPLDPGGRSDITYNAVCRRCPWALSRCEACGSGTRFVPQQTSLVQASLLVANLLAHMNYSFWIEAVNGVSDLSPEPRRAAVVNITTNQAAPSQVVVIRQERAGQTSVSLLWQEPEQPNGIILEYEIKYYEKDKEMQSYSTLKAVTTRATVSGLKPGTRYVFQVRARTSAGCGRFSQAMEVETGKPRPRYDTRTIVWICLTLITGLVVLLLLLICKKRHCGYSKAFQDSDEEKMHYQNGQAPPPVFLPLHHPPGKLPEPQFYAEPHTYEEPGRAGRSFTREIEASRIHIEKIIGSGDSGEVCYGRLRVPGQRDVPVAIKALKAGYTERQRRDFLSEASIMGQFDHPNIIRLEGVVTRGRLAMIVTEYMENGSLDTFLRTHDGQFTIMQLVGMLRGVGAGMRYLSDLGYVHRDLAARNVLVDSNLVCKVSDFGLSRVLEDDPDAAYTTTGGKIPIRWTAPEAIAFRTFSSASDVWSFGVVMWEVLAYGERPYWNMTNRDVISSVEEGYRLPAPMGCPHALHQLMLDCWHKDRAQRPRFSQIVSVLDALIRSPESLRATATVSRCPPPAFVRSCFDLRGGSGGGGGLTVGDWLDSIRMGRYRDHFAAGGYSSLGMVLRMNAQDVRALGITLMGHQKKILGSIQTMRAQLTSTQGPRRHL
The settings on record: at 1 µM.

Experiment [9] concerns the target T2, Ephrin type-A receptor 8 (Homo sapiens). Conditions: at 10 µM.
The target of experiment [10] is T3, Ephrin type-B receptor 1 (Homo sapiens) (UniProt P54762).
T3 sequence (whole entry): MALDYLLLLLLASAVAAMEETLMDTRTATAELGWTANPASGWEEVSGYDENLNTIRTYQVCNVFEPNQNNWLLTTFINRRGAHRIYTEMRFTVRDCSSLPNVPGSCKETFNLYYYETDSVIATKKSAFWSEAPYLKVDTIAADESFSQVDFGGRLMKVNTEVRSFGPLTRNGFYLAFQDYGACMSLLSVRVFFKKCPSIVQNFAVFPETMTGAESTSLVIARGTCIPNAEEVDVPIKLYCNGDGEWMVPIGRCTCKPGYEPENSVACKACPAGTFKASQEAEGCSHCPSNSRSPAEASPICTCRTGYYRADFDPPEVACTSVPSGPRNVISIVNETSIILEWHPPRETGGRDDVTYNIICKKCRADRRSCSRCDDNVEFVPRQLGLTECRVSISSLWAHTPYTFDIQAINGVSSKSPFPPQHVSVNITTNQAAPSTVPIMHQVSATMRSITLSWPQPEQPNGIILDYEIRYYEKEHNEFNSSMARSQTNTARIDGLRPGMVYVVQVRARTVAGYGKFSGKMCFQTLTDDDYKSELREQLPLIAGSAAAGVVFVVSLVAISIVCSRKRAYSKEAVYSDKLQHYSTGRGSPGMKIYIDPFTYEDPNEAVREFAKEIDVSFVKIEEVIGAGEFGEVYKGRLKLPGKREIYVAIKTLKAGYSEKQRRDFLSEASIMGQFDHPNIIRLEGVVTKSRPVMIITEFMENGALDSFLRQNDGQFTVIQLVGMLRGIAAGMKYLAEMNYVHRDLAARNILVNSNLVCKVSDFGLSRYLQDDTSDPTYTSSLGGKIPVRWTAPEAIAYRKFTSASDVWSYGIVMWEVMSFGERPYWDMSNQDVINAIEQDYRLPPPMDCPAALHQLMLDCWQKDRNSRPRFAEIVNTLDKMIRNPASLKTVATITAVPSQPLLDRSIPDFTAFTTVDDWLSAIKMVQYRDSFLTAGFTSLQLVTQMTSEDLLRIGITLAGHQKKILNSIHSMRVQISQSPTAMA
Conditions: at 1 µM.

Experimental findings from ChEMBL document CHEMBL2218924, “A broad activity screen in support of a chemogenomic map for kinase signalling research and drug discovery” (Biochem J, 2013) are described below.

Molecules are shown by their SMILES.

Ephrin type-A receptor 4 (Homo sapiens), sequence (P54764 whole entry): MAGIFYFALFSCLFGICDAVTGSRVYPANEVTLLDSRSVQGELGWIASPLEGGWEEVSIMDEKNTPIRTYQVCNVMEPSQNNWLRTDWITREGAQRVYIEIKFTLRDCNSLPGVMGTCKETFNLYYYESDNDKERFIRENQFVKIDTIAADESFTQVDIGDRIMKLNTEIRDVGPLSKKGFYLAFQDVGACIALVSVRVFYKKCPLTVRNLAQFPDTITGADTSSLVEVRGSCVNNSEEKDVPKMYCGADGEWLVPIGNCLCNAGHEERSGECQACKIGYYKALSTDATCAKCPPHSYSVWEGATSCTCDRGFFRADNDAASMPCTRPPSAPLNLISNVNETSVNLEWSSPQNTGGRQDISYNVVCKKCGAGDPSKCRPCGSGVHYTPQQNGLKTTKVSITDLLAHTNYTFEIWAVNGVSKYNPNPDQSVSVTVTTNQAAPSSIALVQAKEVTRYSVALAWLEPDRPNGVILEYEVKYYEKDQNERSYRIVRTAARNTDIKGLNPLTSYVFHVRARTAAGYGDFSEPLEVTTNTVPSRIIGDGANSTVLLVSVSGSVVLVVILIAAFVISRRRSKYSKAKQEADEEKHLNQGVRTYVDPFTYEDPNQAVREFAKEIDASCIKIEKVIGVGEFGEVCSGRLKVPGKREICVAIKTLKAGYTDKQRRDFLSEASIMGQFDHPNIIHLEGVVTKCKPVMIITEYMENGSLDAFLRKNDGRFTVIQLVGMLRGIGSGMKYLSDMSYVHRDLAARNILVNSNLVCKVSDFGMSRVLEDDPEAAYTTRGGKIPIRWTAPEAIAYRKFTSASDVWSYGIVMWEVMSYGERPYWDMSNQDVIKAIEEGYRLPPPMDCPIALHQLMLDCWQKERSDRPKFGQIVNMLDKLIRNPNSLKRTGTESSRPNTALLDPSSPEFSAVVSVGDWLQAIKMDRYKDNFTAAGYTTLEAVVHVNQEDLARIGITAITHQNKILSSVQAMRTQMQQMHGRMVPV
Ephrin type-A receptor 5 (Homo sapiens), sequence (P54756 whole entry): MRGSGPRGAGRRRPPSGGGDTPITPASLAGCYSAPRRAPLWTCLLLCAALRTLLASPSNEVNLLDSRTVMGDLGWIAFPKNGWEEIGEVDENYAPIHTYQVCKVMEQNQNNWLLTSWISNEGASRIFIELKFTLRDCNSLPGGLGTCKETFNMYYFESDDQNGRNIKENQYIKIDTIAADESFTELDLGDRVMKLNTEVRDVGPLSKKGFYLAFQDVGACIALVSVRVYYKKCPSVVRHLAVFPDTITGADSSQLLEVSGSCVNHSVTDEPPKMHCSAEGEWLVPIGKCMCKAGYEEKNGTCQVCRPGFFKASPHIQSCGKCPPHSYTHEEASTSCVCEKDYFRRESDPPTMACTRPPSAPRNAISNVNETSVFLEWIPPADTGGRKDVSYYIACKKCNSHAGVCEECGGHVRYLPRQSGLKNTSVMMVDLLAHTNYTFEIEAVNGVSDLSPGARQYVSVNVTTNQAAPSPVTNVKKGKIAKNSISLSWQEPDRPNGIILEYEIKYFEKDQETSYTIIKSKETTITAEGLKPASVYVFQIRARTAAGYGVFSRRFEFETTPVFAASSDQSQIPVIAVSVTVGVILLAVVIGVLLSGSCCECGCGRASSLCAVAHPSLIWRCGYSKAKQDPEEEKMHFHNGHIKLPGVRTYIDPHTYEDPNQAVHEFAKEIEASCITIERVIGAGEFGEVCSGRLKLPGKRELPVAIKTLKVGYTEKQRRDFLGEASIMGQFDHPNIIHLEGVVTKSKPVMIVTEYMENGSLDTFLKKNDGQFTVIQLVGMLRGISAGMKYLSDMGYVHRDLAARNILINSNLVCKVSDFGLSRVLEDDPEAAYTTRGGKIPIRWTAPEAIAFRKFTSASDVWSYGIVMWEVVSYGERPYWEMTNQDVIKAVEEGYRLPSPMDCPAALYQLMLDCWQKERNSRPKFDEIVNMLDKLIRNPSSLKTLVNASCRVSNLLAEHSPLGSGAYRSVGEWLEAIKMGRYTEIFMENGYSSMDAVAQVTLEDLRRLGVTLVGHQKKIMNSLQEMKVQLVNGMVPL
Ephrin type-A receptor 7 (Homo sapiens), sequence (Q15375 28-998 limits assumed): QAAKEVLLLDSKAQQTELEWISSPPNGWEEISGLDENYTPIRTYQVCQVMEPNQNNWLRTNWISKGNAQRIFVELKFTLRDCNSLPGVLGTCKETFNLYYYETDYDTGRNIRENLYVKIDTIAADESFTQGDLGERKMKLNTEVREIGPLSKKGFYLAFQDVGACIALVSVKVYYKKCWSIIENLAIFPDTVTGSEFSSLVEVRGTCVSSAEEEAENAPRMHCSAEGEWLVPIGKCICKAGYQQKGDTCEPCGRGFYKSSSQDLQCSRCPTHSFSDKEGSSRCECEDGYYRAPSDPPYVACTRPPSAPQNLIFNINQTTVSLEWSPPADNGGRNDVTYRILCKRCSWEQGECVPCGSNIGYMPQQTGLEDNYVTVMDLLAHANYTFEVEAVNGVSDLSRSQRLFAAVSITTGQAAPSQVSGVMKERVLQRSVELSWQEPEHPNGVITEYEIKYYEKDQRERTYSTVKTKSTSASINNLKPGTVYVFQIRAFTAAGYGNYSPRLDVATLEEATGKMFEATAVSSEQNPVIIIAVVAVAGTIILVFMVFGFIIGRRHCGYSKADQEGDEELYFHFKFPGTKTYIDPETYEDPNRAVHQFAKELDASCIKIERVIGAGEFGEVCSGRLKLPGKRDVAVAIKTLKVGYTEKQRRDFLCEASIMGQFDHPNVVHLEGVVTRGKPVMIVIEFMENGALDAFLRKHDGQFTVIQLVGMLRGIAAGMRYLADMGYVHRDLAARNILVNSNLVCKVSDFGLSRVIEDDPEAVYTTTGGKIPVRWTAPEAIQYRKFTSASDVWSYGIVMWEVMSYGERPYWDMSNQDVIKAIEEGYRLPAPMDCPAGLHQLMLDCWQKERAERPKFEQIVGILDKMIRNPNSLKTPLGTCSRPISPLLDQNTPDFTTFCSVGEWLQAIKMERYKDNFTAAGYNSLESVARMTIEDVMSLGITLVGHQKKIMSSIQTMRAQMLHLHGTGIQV

In the case of `N#C/C(=C(\N)Sc1ccc(N)cc1)c1ccccc1C(F)(F)F`, the residual activity (in general, the signal under treatment as a percentage of the control signal) turned out to be 99% in experiment [1]; 116% in experiment [2]; 112% in [3]; 98% in experiment [4]; 95% in experiment [5]; 99% in experiment [6]. Moreover, the residual activity in experiment [7] turned out to be 89%; in experiment [8], 85%; in experiment [9], 87%; in experiment [10] it was 110%.
